In article PMC7862700, “An all-to-all approach to the identification of sequence-specific readers for epigenetic DNA modifications on cytosine” one finds binding signal data, which are given here for one sequence.

What all share (assay): DAPPL (digital affinity profiling via proximity ligation, sequencing); 10 mM Tris-HCl pH 7.5, 50 mM NaCl, 1 mM DTT, 4% glycerol, room temperature, 30 min; GST-TFs on glutathione beads, 16-mer random dsDNA library, 0.1% formaldehyde crosslink after washing; high values mean tight binding
One test deals with T1, FEV (Homo sapiens, UniProt Q99581 1-238).
T1 sequence: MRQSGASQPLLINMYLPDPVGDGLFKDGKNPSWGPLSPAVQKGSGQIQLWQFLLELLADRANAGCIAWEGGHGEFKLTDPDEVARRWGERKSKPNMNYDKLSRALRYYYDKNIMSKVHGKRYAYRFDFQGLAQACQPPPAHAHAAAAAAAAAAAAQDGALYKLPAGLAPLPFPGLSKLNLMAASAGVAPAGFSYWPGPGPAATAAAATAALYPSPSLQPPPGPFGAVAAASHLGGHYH
The following applies: protein: recombinant; tags: N-terminal GST; dsDNA, one strand shown. In short, it runs like this:
(§1)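 A tag-only sample was pooled with DNA-barcoded human transcription factors that had been expressed in yeast as GST fusions and captured on glutathione beads. The pools were incubated for 30 min at room temperature with 200 nmole of a random double-stranded 16-mer DNA library in Tris/NaCl/DTT/glycerol buffer, then washed, crosslinked with 0.1% formaldehyde, proximity-ligated (BsaI/T4 ligase, 1 h, 37 °C), PCR-amplified and sequenced on an Illumina NextSeq500. Binding signal is each hexamer's read frequency for a factor divided by its frequency for the tag-only sample.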

The next test has as its target ETV5 (Homo sapiens, UniProt P41161 1-510). The following applies: protein: recombinant; tags: N-terminal GST; dsDNA, one strand shown. Put shortly:
as §1

The next test has as its target HSF1 (Homo sapiens, UniProt Q00613 1-529). To be noted: protein: recombinant; tags: N-terminal GST; chain copies: 3; dsDNA, one strand shown. In short, it runs like this:
as §1

In another test the target is T2, SPIC (Homo sapiens, UniProt Q8N5J4 1-248).
T2 sequence: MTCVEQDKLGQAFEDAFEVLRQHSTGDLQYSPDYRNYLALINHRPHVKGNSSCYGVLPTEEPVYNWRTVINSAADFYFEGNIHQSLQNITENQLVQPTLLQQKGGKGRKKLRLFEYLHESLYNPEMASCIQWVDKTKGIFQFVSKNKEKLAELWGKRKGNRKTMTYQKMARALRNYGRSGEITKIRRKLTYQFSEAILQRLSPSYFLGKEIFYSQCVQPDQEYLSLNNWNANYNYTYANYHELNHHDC
To be noted: protein: recombinant; tags: N-terminal GST; dsDNA, one strand shown. Put shortly: as §1

Another test addresses ELF4 (Homo sapiens, UniProt Q99607 1-663). To be noted: protein: recombinant; tags: N-terminal GST; dsDNA, one strand shown. Put shortly: as §1
A further test has as its target T3, ELK4 (Homo sapiens, UniProt P28324-2 1-405).
T3 sequence: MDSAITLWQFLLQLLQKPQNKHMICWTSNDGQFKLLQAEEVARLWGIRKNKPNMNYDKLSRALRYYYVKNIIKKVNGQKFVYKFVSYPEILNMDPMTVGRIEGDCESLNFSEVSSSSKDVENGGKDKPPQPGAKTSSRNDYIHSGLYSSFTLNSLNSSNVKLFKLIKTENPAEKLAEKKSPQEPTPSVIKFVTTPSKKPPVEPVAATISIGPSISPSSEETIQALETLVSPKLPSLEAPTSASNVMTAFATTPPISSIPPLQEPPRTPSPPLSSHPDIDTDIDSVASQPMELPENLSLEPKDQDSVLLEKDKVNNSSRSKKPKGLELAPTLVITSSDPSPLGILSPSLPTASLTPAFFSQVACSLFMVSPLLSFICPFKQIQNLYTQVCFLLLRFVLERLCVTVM
To be noted: protein: recombinant; tags: N-terminal GST; dsDNA, one strand shown. Put shortly: as §1

The target in a further test is T4, ETV2 (Homo sapiens, UniProt O00321 1-342).
T4 sequence: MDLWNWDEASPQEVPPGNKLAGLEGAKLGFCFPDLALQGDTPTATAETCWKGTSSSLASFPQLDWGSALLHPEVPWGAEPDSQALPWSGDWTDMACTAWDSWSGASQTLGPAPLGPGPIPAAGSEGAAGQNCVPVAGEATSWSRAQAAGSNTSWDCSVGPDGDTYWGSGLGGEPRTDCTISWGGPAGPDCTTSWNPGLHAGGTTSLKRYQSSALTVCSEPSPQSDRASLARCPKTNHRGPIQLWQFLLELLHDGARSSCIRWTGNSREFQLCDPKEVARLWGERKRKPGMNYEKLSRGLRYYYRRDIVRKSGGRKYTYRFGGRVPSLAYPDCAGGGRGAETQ
The following applies: protein: recombinant; tags: N-terminal GST; dsDNA, one strand shown. Put shortly:
as §1

The next test addresses T5, ELF3 (Homo sapiens, UniProt P78545 1-371).
T5 sequence: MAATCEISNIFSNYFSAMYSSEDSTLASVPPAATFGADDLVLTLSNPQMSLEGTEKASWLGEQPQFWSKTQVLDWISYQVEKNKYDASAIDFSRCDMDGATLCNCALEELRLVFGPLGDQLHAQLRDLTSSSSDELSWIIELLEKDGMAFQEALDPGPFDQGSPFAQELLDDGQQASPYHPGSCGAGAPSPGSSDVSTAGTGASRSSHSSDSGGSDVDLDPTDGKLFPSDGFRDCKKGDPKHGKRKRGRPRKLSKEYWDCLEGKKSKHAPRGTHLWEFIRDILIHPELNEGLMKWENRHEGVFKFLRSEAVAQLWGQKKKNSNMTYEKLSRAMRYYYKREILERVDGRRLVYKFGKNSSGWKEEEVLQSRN
The following applies: protein: recombinant; tags: N-terminal GST; dsDNA, one strand shown. Put shortly: as §1

For another test, the target named is CRX (Homo sapiens, UniProt O43186 1-299). The following applies: protein: recombinant; tags: N-terminal GST; dsDNA, one strand shown. In short, it runs like this: as §1
A further test addresses ETV1 (Homo sapiens, UniProt P50549 1-477). The following applies: protein: recombinant; tags: N-terminal GST; dsDNA, one strand shown. In short, it runs like this:
as §1

The next test deals with T6, ERF (Homo sapiens, UniProt P50548 1-548).
T6 sequence: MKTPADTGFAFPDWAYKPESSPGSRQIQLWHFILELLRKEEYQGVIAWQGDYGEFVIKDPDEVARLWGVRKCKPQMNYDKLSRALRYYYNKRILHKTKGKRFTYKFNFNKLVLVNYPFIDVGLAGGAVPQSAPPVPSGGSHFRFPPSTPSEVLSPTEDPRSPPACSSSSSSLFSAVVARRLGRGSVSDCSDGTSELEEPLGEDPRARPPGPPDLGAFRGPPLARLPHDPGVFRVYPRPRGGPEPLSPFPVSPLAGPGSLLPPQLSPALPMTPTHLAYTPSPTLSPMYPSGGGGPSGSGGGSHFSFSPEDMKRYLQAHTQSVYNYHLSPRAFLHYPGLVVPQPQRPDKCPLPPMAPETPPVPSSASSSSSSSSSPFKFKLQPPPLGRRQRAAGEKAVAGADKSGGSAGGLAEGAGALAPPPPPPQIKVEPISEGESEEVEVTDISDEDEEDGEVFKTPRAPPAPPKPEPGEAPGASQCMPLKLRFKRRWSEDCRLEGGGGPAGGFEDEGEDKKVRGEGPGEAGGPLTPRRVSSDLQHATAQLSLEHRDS
To be noted: protein: recombinant; tags: N-terminal GST; dsDNA, one strand shown. Put shortly:
as §1

The target in another test is T7, ETV3L (Homo sapiens, UniProt Q6ZN32 1-361).
T7 sequence: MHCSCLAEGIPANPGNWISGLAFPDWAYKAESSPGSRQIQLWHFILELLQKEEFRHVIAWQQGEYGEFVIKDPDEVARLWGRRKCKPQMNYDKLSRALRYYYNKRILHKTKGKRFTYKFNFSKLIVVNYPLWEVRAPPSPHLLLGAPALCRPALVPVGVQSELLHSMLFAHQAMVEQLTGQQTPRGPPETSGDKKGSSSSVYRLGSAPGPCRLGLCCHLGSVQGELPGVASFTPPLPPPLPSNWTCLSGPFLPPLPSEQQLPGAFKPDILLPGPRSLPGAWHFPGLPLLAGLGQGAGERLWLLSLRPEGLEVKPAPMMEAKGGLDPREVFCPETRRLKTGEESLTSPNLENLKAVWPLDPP
The following applies: protein: recombinant; tags: N-terminal GST; dsDNA, one strand shown. In short, it runs like this:
as §1

A further test addresses T8, ETS2 (Homo sapiens, UniProt P15036 1-469).
T8 sequence: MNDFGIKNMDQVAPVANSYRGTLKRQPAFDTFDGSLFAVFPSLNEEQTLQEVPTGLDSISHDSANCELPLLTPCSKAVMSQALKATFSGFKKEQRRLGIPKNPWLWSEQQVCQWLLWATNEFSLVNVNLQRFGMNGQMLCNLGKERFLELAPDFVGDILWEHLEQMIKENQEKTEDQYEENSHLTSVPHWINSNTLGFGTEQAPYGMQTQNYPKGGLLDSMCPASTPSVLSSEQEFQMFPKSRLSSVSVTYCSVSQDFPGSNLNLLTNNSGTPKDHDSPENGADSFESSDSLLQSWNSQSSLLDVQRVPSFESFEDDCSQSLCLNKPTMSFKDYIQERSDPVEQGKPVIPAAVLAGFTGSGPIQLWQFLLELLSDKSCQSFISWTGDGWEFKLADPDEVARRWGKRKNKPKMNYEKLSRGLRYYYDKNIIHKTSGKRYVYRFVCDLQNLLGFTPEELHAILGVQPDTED
To be noted: protein: recombinant; tags: N-terminal GST; dsDNA, one strand shown. In short, it runs like this: as §1

Another test concerns the target T9, SPDEF (Homo sapiens, UniProt O95238 1-335).
T9 sequence: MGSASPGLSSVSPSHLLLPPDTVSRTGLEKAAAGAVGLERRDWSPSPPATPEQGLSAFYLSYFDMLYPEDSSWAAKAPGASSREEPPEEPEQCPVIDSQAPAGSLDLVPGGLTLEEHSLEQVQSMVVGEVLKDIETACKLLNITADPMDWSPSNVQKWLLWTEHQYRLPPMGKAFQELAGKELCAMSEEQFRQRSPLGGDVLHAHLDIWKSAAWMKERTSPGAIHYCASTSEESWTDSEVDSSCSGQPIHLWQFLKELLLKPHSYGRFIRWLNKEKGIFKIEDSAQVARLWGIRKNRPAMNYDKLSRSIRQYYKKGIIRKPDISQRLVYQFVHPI
The following applies: protein: recombinant; tags: N-terminal GST; dsDNA, one strand shown. Put shortly:
as §1

The target of another test is T10, ETV7 (Homo sapiens, UniProt Q9Y603 1-341).
T10 sequence: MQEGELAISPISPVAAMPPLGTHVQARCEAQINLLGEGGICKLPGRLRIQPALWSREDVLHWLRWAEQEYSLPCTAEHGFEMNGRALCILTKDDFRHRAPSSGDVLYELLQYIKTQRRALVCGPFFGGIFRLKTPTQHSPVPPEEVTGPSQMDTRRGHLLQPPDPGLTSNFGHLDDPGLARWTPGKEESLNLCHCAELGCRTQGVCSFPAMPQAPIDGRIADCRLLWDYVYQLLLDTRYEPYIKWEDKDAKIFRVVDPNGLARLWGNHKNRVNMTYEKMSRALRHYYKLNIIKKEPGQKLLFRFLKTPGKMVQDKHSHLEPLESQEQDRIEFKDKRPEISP
To be noted: protein: recombinant; tags: N-terminal GST; dsDNA, one strand shown. In short, it runs like this: as §1

A further test addresses T11, ELF5 (Homo sapiens, UniProt Q9UKW6-2 1-255).
T11 sequence: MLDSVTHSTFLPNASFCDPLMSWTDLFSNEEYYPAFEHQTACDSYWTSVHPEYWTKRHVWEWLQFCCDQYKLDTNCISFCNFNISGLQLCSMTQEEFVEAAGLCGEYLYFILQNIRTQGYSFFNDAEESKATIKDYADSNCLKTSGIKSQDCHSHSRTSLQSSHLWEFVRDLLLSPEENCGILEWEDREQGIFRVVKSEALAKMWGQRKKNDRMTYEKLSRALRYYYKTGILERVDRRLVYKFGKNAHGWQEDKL
The following applies: protein: recombinant; tags: N-terminal GST; dsDNA, one strand shown. Put shortly:
as §1

In a further test the target is T12, ETV3 (Homo sapiens, UniProt P41162-2 1-143).
T12 sequence: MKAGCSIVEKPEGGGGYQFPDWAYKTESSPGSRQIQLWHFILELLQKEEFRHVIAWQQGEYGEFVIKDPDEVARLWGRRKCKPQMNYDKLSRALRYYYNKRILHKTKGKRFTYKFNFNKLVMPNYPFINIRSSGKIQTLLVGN
The following applies: protein: recombinant; tags: N-terminal GST; dsDNA, one strand shown. Put shortly:
as §1

Another test has as its target ETV6 (Homo sapiens, UniProt P41212 1-452). To be noted: protein: recombinant; tags: N-terminal GST; dsDNA, one strand shown. In short, it runs like this: as §1

ETV6, sequence (P41212 whole entry): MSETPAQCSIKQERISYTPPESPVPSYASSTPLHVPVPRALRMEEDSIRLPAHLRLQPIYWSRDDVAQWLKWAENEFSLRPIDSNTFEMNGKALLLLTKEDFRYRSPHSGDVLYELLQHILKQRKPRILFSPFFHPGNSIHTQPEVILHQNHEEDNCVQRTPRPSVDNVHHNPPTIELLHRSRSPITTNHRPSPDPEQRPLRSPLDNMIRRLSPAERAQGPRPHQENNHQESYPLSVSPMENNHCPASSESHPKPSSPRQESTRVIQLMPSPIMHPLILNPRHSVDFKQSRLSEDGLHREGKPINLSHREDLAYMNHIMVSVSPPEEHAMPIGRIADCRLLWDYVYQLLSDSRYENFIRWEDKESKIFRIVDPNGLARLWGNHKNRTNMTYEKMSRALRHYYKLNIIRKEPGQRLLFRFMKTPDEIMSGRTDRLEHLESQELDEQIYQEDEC
ELF4, sequence (Q99607 whole entry): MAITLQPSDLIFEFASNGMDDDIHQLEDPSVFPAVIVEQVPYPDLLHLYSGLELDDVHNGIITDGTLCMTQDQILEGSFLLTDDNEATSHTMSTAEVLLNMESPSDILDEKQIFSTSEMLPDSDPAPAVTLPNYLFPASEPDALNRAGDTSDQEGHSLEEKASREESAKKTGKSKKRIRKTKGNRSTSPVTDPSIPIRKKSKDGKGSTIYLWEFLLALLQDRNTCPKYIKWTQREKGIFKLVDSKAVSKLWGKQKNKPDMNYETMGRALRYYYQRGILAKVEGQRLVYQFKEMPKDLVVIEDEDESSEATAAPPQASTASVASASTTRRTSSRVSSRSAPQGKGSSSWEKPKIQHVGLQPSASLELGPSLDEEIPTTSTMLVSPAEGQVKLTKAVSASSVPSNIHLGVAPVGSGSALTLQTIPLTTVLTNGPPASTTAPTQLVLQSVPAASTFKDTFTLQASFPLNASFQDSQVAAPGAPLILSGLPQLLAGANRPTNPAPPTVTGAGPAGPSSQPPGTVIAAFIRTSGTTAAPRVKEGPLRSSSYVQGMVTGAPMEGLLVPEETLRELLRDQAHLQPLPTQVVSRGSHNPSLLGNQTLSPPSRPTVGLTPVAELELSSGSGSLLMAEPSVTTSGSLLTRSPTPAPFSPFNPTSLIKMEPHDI
HSF1, sequence (Q00613 whole entry): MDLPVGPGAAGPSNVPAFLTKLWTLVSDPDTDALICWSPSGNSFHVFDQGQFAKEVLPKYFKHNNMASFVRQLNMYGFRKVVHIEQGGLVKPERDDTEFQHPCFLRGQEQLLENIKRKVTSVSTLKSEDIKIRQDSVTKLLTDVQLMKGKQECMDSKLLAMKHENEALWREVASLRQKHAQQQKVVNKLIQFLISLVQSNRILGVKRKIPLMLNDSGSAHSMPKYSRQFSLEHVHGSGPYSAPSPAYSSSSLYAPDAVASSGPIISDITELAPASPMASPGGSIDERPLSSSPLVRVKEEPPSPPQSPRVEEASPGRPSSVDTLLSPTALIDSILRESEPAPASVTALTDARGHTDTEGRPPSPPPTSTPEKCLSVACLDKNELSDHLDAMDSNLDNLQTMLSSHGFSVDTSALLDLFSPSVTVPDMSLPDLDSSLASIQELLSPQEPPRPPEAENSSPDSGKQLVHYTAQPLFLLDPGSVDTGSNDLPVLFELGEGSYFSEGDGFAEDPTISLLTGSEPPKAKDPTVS
ETV1, sequence (P50549 whole entry): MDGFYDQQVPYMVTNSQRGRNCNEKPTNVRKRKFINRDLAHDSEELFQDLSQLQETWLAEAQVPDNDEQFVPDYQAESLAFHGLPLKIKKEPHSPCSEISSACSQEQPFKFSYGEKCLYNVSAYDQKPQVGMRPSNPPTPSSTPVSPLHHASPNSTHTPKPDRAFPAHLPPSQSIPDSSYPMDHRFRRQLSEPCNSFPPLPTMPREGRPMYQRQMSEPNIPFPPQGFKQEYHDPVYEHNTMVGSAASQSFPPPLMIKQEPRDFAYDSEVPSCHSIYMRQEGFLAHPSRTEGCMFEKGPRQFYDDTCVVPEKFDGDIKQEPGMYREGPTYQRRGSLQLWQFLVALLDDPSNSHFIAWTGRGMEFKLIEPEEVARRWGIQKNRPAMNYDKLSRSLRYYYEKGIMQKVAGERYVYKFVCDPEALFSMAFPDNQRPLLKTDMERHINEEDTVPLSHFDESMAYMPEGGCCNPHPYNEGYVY
ETV5, sequence (P41161 whole entry): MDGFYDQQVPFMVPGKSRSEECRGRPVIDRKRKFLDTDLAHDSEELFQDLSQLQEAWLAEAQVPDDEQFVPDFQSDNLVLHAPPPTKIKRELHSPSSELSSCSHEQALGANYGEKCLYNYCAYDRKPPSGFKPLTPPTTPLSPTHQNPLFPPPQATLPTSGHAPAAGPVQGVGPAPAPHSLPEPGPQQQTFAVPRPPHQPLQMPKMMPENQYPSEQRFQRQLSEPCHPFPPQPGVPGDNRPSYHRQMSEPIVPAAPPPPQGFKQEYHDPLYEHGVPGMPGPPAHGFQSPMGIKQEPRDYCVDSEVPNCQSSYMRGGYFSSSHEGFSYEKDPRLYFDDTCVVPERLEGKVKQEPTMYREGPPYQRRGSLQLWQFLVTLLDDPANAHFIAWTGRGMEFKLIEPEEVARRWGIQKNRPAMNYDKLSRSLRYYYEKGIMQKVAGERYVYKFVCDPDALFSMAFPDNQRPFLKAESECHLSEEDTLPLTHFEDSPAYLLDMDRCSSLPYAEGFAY
CRX, sequence (O43186 whole entry): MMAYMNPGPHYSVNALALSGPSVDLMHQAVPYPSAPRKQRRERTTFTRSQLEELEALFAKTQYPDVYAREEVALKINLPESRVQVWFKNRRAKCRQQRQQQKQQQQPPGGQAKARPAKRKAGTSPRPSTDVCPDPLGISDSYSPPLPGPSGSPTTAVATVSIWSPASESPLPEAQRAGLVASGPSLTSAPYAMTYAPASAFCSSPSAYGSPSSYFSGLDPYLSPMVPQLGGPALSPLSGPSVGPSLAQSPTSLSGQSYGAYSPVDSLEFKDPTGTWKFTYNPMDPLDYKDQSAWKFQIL

Take CCTGAT: the binding signal is 1.32 fold enrichment (6-mer frequency, TF over GST control) with FEV; 1.49 fold enrichment (6-mer frequency, TF over GST control) with ETV5; 1.32 fold enrichment (6-mer frequency, TF over GST control) with HSF1; 1.42 fold enrichment (6-mer frequency, TF over GST control) with SPIC; 1.59 fold enrichment (6-mer frequency, TF over GST control) in the test with ELF4; 1.5 fold enrichment (6-mer frequency, TF over GST control) with ELK4. For the same sequence, the binding signal in the test with ETV2 is 1.55 fold enrichment (6-mer frequency, TF over GST control); in the test with ELF3 it was 1.34 fold enrichment (6-mer frequency, TF over GST control); with CRX, 1.44 fold enrichment (6-mer frequency, TF over GST control); with ETV1 it was 1.46 fold enrichment (6-mer frequency, TF over GST control); with ERF, 1.5 fold enrichment (6-mer frequency, TF over GST control); in the test with ETV3L, 1.36 fold enrichment (6-mer frequency, TF over GST control). Besides, the binding signal with ETS2 is 1.46 fold enrichment (6-mer frequency, TF over GST control); with SPDEF it was 1.59 fold enrichment (6-mer frequency, TF over GST control); in the test with ETV7 it was 1.29 fold enrichment (6-mer frequency, TF over GST control); with ELF5, 1.64 fold enrichment (6-mer frequency, TF over GST control); with ETV3, 1.43 fold enrichment (6-mer frequency, TF over GST control); with ETV6 it was 1.41 fold enrichment (6-mer frequency, TF over GST control).
